# “And” between values parts separate entries of the source, which are not always exact repeats. Identical values can stand only once. About 83,000 compounds went through this panel and 20% of them were active in at least one assay; those are over-represented in the sample as a whole.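 Interpretation: 100, growth as untreated; towards 0, rising growth inhibition; 0, no net growth; 0 to -100, cell death. Compounds scoring below 10 were considered active.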 The source made the active and inactive calls.
# Test system: SK-MEL-5 melanoma
# Assay: NCI-60 one-dose screen, 48 h (100 = growth as untreated, 0 = no growth, -100 = all killed)
# Details: 10 µM unless noted
row,Structure (SMILES),growth
1,COc1cc2c(c(OC)c1OC)-c1ccc(OC)c(=O)cc1[C@@H](NC(C)=O)CC2,-59.8% (active) and -36.1% (active) and -32% (active)
2,CCN(CC)CCCC(CNc1ccnc2cc(Cl)ccc12)c1ccc(Cl)cc1 (stereo not drawn),-92.8% (active) and -96.9% (active)
3,N#CCCOc1ccccc1,105% (inactive)
4,COc1ccc(/C(C#N)=C/c2ccccn2)cc1,94.9% (inactive) and 99.9% (inactive)
5,CCN(CC)C(=S)SSC(=S)N(CC)CC,40.2% (inactive) and 110% (inactive)
6,Nc1ccc(N=Nc2ccc(S(=O)(=O)O)cc2)cc1S(=O)(=O)O,111% (inactive) and 103% (inactive)
7,CCN(CC)CCOc1ccc2c(c1)C(=O)c1cc(OCCN(CC)CC)ccc1-2,95% (inactive) and 95.5% (inactive)
8,O=C1OC2(c3ccccc31)c1ccc(O)c(O)c1Oc1c2ccc(O)c1O,106% (inactive) and 100% (inactive)
9,O=S(=O)(Nc1ccccc1)C1CCCCC1,110% (inactive)
10,CCNC(=O)Nc1ccc(-c2nc3c(c(N4CCOC[C@@H]4C)n2)CCN(C2COC2)C3)cc1,22.4% (inactive) and -26.4% (active)
11,CC(C)Cc1ccc(C(C)C(=O)NCc2ccc(Cn3c(=O)sn(CCCCl)c3=O)cc2)cc1 (stereo not drawn),91.8% (inactive) and -78.1% (active)
12,OCc1ccccn1,99.8% (inactive)
13,Nc1ncnc2c1ncn2C1CC(O)C(CO)O1 (stereo not drawn),115% (inactive) and 108% (inactive)
14,CCCCCCCCCCCCCCCc1cc(O)ccc1N,100% (inactive) and 78.6% (inactive)
15,Cc1ccc2nc3c(nc2c1)-c1cccc2cccc-3c12,62.7% (inactive)
16,O=[N+]([O-])c1ccc(/C=N\NC(=S)Nc2ccc(F)cc2)cc1,102% (inactive) and 101% (inactive)
17,CCN(CC)C(=O)c1cccnc1,103% (inactive)
18,CN1CCN(CCC=C2c3ccccc3Sc3ccc(S(=O)(=O)N(C)C)cc32)CC1,26.4% (inactive) and 69.1% (inactive)
19,Oc1nc(NCCc2ccccc2)sc1/C=C1\C=Nc2ncccc21,-0.16% (active) and 14.5% (inactive)

row,Structure (SMILES),growth
1,COc1cc2nc(N3CCN(C(=O)C4COc5ccccc5O4)CC3)nc(N)c2cc1OC (stereo not drawn),92.2% (inactive) and 86.6% (inactive) and 101% (inactive)
2,c1ccc2cc(C[n+]3ccn(Cc4ccc5ccccc5n4)c3)ccc2c1,-87.6% (active) and -67.9% (active)
3,COc1ccc(Cn2c(NCCN=C(N)N)nc(=O)n(Cc3ccc(F)cc3)c2=O)cc1,98.7% (inactive) and 99.9% (inactive)
4,O=C(N/N=C/c1cccc2ccccc12)C1CC1,105% (inactive) and 96.6% (inactive)
5,CC(C)CNC(=O)c1ccccc1C(=O)NC1(C(=O)NCC(C)C)CCCC1,106% (inactive) and 115% (inactive)
6,Cn1c(=O)n(-c2ccc(C(C)(C)C#N)cc2)c2c3cc(-c4cnc5ccccc5c4)ccc3ncc21,-62.1% (active) and -89.1% (active)
7,CN(C)c1ccc(C(Cc2ccc3ccccc3n2)Cc2ccc3ccccc3n2)cc1,19.8% (inactive) and 76.7% (inactive)
8,Cc1ccc(S(=O)(=O)Nc2ccc3cc([N+](=O)[O-])ccc3c2[N+](=O)[O-])cc1,86.1% (inactive)
9,NS(=O)(=O)c1cc2c(cc1Cl)NC(C(Cl)Cl)NS2(=O)=O (stereo not drawn),99.7% (inactive) and 102% (inactive)
10,Nc1ccccc1Nc1ccccc1,89.5% (inactive) and 94.7% (inactive)
11,c1ccc2c(CC3=NCCN3)cccc2c1,92.7% (inactive) and 108% (inactive)
12,Clc1ccc(NC(Nc2ccc(Cl)cc2)C(Cl)(Cl)Cl)cc1,91.3% (inactive) and 85.3% (inactive)
13,CCOc1ccc2c(S(=O)(=O)O)cccc2c1[N+](=O)[O-],108% (inactive)
14,CCN(CC)CCCC(C)N(Cc1ccccc1)CC(O)c1ccc(Cl)cc1 (stereo not drawn),100% (inactive) and 105% (inactive)
15,Cn1cnc([N+](=O)[O-])c1Sc1ncnc2nc[nH]c12,77.9% (inactive)
16,Nc1nc2ncc(CNc3ccc(C(=O)N[C@@H](CCc4nn[nH]n4)C(=O)O)cc3)nc2c(=O)[nH]1,101% (inactive) and 96.7% (inactive)
17,Oc1c(Cl)cc(Cl)cc1Sc1cc(Cl)cc(Cl)c1O,48% (inactive) and 51% (inactive)
18,O=S1(=O)CC(Br)C(Br)C1 (stereo not drawn),93.2% (inactive) and 99.2% (inactive)
19,CN(C)c1ccc2nc3ccc(N)cc3[n+](-c3ccccc3)c2c1,-5.68% (active) and -77.7% (active)

# Reference: PubChem BioAssay (NCI)
